The values below come from PubChem BioAssay (Tox21).

“And” between values parts separate entries of the source, which are not always exact repeats. Equal values may be shown once. Results filed as inconclusive are left out. Some structures have more than one record in an assay (separate samples or runs), and their calls can disagree. The source made the active and inactive calls. Calls follow the shape of the dose curve; as a rule, active = well fitted activation curve with a large enough effect in the repeat runs; inconclusive = weak or mixed curves; inactive = flat fitted curve, though single readings scatter.
% is scaled to controls: 0 for no effect and ±100 for the full control effect; potency is read from the fitted curve at half-maximal effect.

This test is described as follows: A CellTox Green Cytotoxicity Assay to monitor cytotoxicity in HEK293 cells - 32 hour (AID 1224881). Also: nearly all actives have a fitted effect of over 40% in size. Particulars: CellTox Green fluorescence; series mostly up to 35.3 µM; cytotoxicity increase: at the top concentration. An excerpt: National Center for Advancing Translational Sciences [NCATS]
NIH Chemical Genomics Center [NCGC]
U.S. Environmental Protection Agency [EPA]
National Institutes of Environmental Health Sciences [NIEHS]
National Toxicology Program [NTP]
Cell-based models are critical for drug discovery. Determining the natural cytotoxic effects resulting from test compounds is an essential research activity. A CellTox Green Cytotoxicity Assay to monitor cytotoxicity in real time of continues cell culture during 40 hours of the compound treatment was used to screen Tox21 10K library compounds in Hek293 cells. CellTox Green Cytotoxicity Assay is a nonlytic, homogeneous, biofluorescent method to measure cytotoxicity in cell culture after experimental manipulation. The assay system uses a proprietary asymmetric cyanine dye that is excluded from viable cells but preferentially stains the dead cell's DNA. […] Viable cells produce no appreciable increases in fluorescence. Therefore, the fluorescence signal produced by the binding interaction with dead cell DNA is proportional to cytotoxicity.
The mixture of Hek293 cell suspension and reagents were dispensed at 600cells/6 ul/well in 1536-well tissue culture treated black solid bottom plates using a Multidrop dispenser. After the assay plates were incubated at a 37 C/5% CO2 incubator for 5 hours, 23 nL of compounds dissolved in DMSO, positive and negative controls was transferred to the assay plate by a pintool work station. The plates were incubated at 37 C for 40 hours. The fluorescence intensity were measured at 0h, 8h, 16h, 24h, 32h and 40h time points using ViewLux plate reader during compound treatment.
Regarding `CCc1cccc2c(CCO)c[nH]c12`, the “cytotoxicity increase” value is 5.23% (inactive). With `O=C1CCCN1C1CCCCC1`, the “cytotoxicity increase” value was 1.06% [at 76.8 µM] (inactive).

On to `Nc1c2c(nc3ccccc13)CCCC2O` (stereo not given), for which the “cytotoxicity increase” value was 8.15% (inactive). As for `COC(=O)CC(C)=O`, the “cytotoxicity increase” value is 17% [at 76.8 µM] (inactive). Turning to `CCOc1ccc(C(=O)OCCN(CC)CC)cc1`, the “cytotoxicity increase” value is -2.3% (inactive). The same measure, in the same setting: next, `O=C(O)CCCc1ccccc1`: -18.9% (inactive); `c1cnc(N2CCN(Cc3ccc4c(c3)OCO4)CC2)nc1`: -15.5% (inactive); `CN1C(=O)N(C)C(O)C1O` (stereo not given): 1.48% [at 76.8 µM] (inactive). Turning to `CC(C)NCC(O)c1ccc(NS(C)(=O)=O)cc1` (stereo not given), the “cytotoxicity increase” value is 8.79% [at 76.8 µM] (inactive).

For `CCCCCCCCS(=O)(=O)Cl`, the “cytotoxicity increase” value is -0.54% [at 76.8 µM] (inactive). Consider `CC(C)NCCCC1(C(N)=O)c2ccccc2-c2ccccc21`, for which the “cytotoxicity increase” value is -8.87% (inactive). For the molecule `NC(=O)Nc1ccccc1`, the “cytotoxicity increase” value is -9.2% [at 76.8 µM] (inactive). As for `O=c1n(CCO)c(=O)n(CCO)c(=O)n1CCO`, the Potency result is “inactive and 38.9 µM (active)”. In the case of `CCC(=O)OC(C)c1ccccc1` (stereo not given), the “cytotoxicity increase” value is 20.2% [at 76.8 µM] (inactive). Consider `COC(=O)CCSCCC(=O)OC`, for which the “cytotoxicity increase” value is -2.72% [at 76.8 µM] (inactive). Consider `O=C1OC(=O)C2CCCCC12` (stereo not given), for which the “cytotoxicity increase” value is 3.67% [at 76.8 µM] (inactive). For the molecule `CCCCC(CC)COC(=O)c1ccccc1O` (stereo not given), the “cytotoxicity increase” value was -4.83% (inactive). As for `O=c1[nH]c(=O)n([C@H]2C[C@H](O)[C@@H](CO)O2)cc1I`, the “cytotoxicity increase” value was 4.36% (inactive).

With `COc1ccc(CCN(C)CCCC(C#N)(c2cc(OC)c(OC)c(OC)c2)C(C)C)cc1OC` (stereo not given), the “cytotoxicity increase” value was -8.36% (inactive). Take `CC[N+](C)(C)c1cccc(O)c1`: the “cytotoxicity increase” value was -1.38% (inactive). With `NC(CSCC(=O)O)C(=O)O` (stereo not given), the “cytotoxicity increase” value is -6.89% (inactive).

Consider `NS(=O)(=O)c1cc(C(=O)O)cc(N2CCCC2)c1Oc1ccccc1`, for which the “cytotoxicity increase” value is 3.59% (inactive). On the same count and under the same terms, next, `CC(C[N+](C)(C)C)OC(N)=O` (stereo not given): 1.83% (inactive); `COc1c(N2C[C@@H]3CCCN[C@@H]3C2)c(F)cc2c(=O)c(C(=O)O)cn(C3CC3)c12`: -6.74% (inactive). As for `N[C@H]1CN(c2c(F)cc3c(=O)c(C(=O)O)cn(C4C[C@H]4F)c3c2Cl)CC12CC2` (stereo not given in full), the “cytotoxicity increase” value was 1.19% (inactive). As for `C1OCOCO1`, the “cytotoxicity increase” value was -0.375% [at 76.8 µM] (inactive). Consider `NC(=O)COCCN1CCN(C(c2ccccc2)c2ccc(Cl)cc2)CC1` (stereo not given), for which the “cytotoxicity increase” value is -4.72% (inactive).

On to `OCCCC1CCCCC1`, for which the “cytotoxicity increase” value is -10.4% [at 76.8 µM] (inactive). As to `CCN1CCC[C@H]1CNC(=O)c1cc(S(N)(=O)=O)ccc1OC`, the “cytotoxicity increase” value was -4.94% (inactive).

Regarding `CCCCNC(=O)NCCCC`, the “cytotoxicity increase” value was -1.3% [at 76.8 µM] (inactive). Consider `COC(=O)[C@@H](N)Cc1ccc(O)c(O)c1`, for which the “cytotoxicity increase” value is -11.3% (inactive). The same measure, in the same setting: as for `Cc1cccn2c(=O)c(-c3nnn[nH]3)cnc12`, the figure is 8.53% [at 15.8 µM] (inactive).

Take `N#Cc1ccc(C2CCCc3cncn32)cc1` (stereo not given): the “cytotoxicity increase” value is -8.03% (inactive).

With `CCn1nc(C(=O)O)c(=O)c2cc3c(cc21)OCO3`, the “cytotoxicity increase” value is -16% (inactive). In the case of `CO[C@]12C[C@@H](COC(=O)c3cncc(Br)c3)CN(C)[C@@H]1Cc1cn(C)c3cccc2c13`, the “cytotoxicity increase” value is 25% (inactive). Still for that read-out and setting: next, `O=C(O)CN(CCOCCOCCN(CC(=O)O)CC(=O)O)CC(=O)O`: 6.54% [at 0.29 µM] (inactive); `Cc1ccc(C#N)cc1`: -1.81% [at 76.8 µM] (inactive). In the case of `CN1CCC(=C2c3ccccc3CC(=O)c3sccc32)CC1`, the “cytotoxicity increase” value is -6.81% (inactive). With `C=CCOCC(CC)(CO)COCC=C`, the “cytotoxicity increase” value was 7.84% [at 76.8 µM] (inactive). In the case of `C[N+](C)(C)CC(O)CC(=O)[O-]` (stereo not given), the “cytotoxicity increase” value was -11.6% (inactive).
